The assay relates to Trichuris muris adult worms. Put plainly: mean motility score (Paragon pixel variance) of adult worms (arbitrary units); higher = more motile worms, i.e. less anthelmintic effect; extreme values may be limits of the assay. The following applies: 100 µM; 24 h. Summed up: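 Single adult Trichuris muris worms, recovered from infected NOD SCID mice, were exposed to drug at 100 μM (1% v/v DMSO) in 100 μL RPMI-1640 with antibiotics in 96-well plates for 24 h at 37°C and 5% CO2. The plates were then filmed on an automated phenotyping platform. The motility score was calculated through Paragon pixel-variance analysis and averaged across replicate wells, with three worms in three wells per drug on three separate occasions.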
With `CC[C@H]1OC(=O)[C@H](C)[C@@H](O[C@H]2C[C@@](C)(OC)[C@@H](O)[C@H](C)O2)[C@H](C)[C@@H](O[C@@H]2O[C@H](C)C[C@H](N(C)C)[C@H]2O)[C@](C)(OC)C[C@@H](C)C(=O)[C@H](C)[C@@H](O)[C@]1(C)O` [clarithromycin], the mean motility score stood at 2330.

For the compound `CC(=O)N1CCN(c2ccc(OC[C@@H]3CO[C@@](Cn4ccnc4)(c4ccc(Cl)cc4Cl)O3)cc2)CC1` [ketoconazole], the mean motility score amounted to 1360.

With `CNCCC=C1c2ccccc2CCc2ccccc21` [nortriptyline], the mean motility score was found to be 911.

With `CN(C)CCCN1c2ccccc2Sc2ccc(Cl)cc21` [chlorpromazine], the mean motility score was determined as 0.

In turn, `COc1ccc2[nH]cc(CCNC(C)=O)c2c1` [melatonin] displayed a mean motility score of 4410.

Turning to `COC1=C(OC)C(=O)C(CCCCCCCCCCO)=C(C)C1=O` [idebenone], the mean motility score was 1370.

On to `CC[C@H](Nc1ncnc2[nH]cnc12)c1nc2cccc(F)c2c(=O)n1-c1ccccc1` [idelalisib], for which the mean motility score was found to be 3590.

In turn, `Cc1ccc(C(=O)Nc2ccc(CN3CCN(C)CC3)c(C(F)(F)F)c2)cc1C#Cc1cnc2cccnn12` [ponatinib] returned a mean motility score of 1760.

With `Oc1ccc(O)cc1` [hydroquinone], the mean motility score turned out to be 4230.

`O=C1c2c(O)ccc(O)c2C(=O)c2c(NCCNCCO)ccc(NCCNCCO)c21` [mitoxantrone] registered a mean motility score of 1350.

`C/C=C(/C(=C/C)c1ccc(O)cc1)c1ccc(O)cc1` [dienestrol] came in with a mean motility score of 3590.

For the compound `C[C@](N)(Cc1ccc(O)c(O)c1)C(=O)O` [methyldopa], the mean motility score is 4060.

On to `CCn1cc(C(=O)O)c(=O)c2cc(F)c(N3CCNCC3)cc21` [norfloxacin], for which the mean motility score was found to be 1950.

`CC(C)(C)c1ccc(C(O)CCCN2CCC(C(O)(c3ccccc3)c3ccccc3)CC2)cc1` (stereo not given) [terfenadine] displayed a mean motility score of 1.

Take `CC/C(=C(/CC)c1ccc(O)cc1)c1ccc(O)cc1` [diethylstilbestrol]: the mean motility score is 0.

For `Cc1[nH]c(/C=C2\C(=O)Nc3ccccc32)c(C)c1CCC(=O)O` [orantinib], the mean motility score was found to be 3560.

`CC(=O)OC(C)C[N+](C)(C)C.[Cl-]` (stereo not given) [methacholine chloride] yielded a mean motility score of 2220.

As for `CCCc1nc(C(C)(C)O)c(C(=O)OCc2oc(=O)oc2C)n1Cc1ccc(-c2ccccc2-c2nnn[nH]2)cc1` [olmesartan medoxomil], the mean motility score turned out to be 3650.

Compound `CCN(CC)CCNC(=O)c1c(C)[nH]c(/C=C2\C(=O)Nc3ccc(F)cc32)c1C` [sunitinib] returned a mean motility score of 531.

Compound `CN1CCC[C@H]1c1cccnc1` [nicotine] came in with a mean motility score of 0.

Compound `CN1CCN(CC/C=C2/c3ccccc3Sc3ccc(S(=O)(=O)N(C)C)cc32)CC1` [thiothixene] yielded a mean motility score of 1030.

`CC(=O)OC[C@H]1O[C@@H](n2ncc(=O)[nH]c2=O)[C@H](OC(C)=O)[C@@H]1OC(C)=O` [azaribine] gave a mean motility score of 3970.

Compound `CN1CCc2cccc3c2[C@H]1Cc1ccc(O)c(O)c1-3` [apomorphine] came in with a mean motility score of 2320.

`O=C(O)c1ccc2ccccc2c1O.OCc1cc(C(O)CNCCCCCCOCCCCc2ccccc2)ccc1O` (stereo not given) [salmeterol xinafoate] displayed a mean motility score of 0.

`COc1c2ccoc2cc2oc(=O)ccc12` [bergapten] returned a mean motility score of 3090.

(Values after the supplement of paper PMC10503962.)
